Screening results: PubChem BioAssay, several laboratories
An excerpt weighted towards active compounds, which were near 0.54% of everything screened.
Mtb RmlCD inh: M. tuberculosis RmlC/RmlD inhibition. P9WH09+P9WH11. RmlC+RmlD coupled enzyme assay, percent inhibition; primary screen in compound mixtures. inhibition, % at 3.6 µM. 0.03% of 160,000 active. AID 1533; in the data active = inhibition mostly above about 34%, no sharp cut-off
DUSP3 inh: inhibitors of human VHR1 phosphatase (DUSP3); recombinant VHR phosphatase, pNPP absorbance; AID 1654; P51452; inhibition, % at 13.3 µM; 0.52% of 290,000 active; in the data active = inhibition above about 50%
The depositor's hits bear a star.

O=C(CNC(=O)Cc1ccccc1)NCC(=O)OCC(=O)c1cccc2ccccc12 was read as DUSP3 inh 33.
For CCOc1ccc(-c2ncncc2-c2ccc(OC)c(OC)c2)c(O)c1 the results were DUSP3 inh 6.
For Cc1[nH]c(=S)c(C#N)c(C)c1CCC#N the results were Mtb RmlCD inh -13 and DUSP3 inh 21.
Screening COC(=O)c1[nH]c2ccccc2c1CN1CCOCC1 returned DUSP3 inh 56*.
For COc1cc(C2=NC(CO)(CO)CO2)cc(OC)c1OC the results were Mtb RmlCD inh -10 and DUSP3 inh 58*.
Screening CSc1ccc(C(=O)C2CCCN(Cc3cccn3-c3cccnc3)C2)cc1 (stereo not drawn) returned DUSP3 inh 22.
Cc1ccc2cccc(Oc3cnccn3)c2n1 was read as DUSP3 inh 23.
CSc1ncc(Cl)c(C(=O)NCc2cccnc2)n1 was read as DUSP3 inh 52*.
For CCOC(=O)NNC(=O)c1[nH]c2ccc(Br)cc2c1-c1ccccc1 the results were DUSP3 inh 55*.
For O=C(NN=C1CCCC1)c1cccc(Br)c1 the results were DUSP3 inh 54*.
Screening O=C(C1CCCN(c2ncnc3c2nc2n3CCCCC2)C1)N1CCN(c2cccc(Cl)c2)CC1 (stereo not drawn) returned DUSP3 inh 18.
`Cc1cc(-c2onc3ccc(Cl)cc23)ccc1O` gave DUSP3 inh -3.
For Cc1cc(C)nc(NS(=O)(=O)c2ccc(NC(=O)Cc3ccccc3)cc2)n1 the results were Mtb RmlCD inh 5 and DUSP3 inh -3.
Screening COc1ccc(C)cc1NC(=O)C1CCN(C(=O)c2ccc(C(C)(C)C)cc2)CC1 returned DUSP3 inh -52.
For CCOC(=O)c1c(NC(=O)C2CC(Cl)=CCC2C(=O)O)sc2c1CC(C)(C)OC2 (stereo not drawn) the results were Mtb RmlCD inh 29 and DUSP3 inh 38.
Screening COc1ccc(-c2cc(C#N)nc(N3CCN(c4ccccc4)CC3)n2)cc1 returned Mtb RmlCD inh 39 and DUSP3 inh 53*.
O=C(N/N=C/c1cc2ccccc2nc1Cl)/C(=C/c1cccs1)NC(=O)c1ccccc1 was read as Mtb RmlCD inh 8 and DUSP3 inh 52*.
Screening CC(=O)NC12CC3CC(C1)CC(C(=O)OCC(=O)Nc1ncc(Cl)cc1Cl)(C3)C2 returned Mtb RmlCD inh -2.
For O=C(c1cccc(COCC(F)(F)C(F)F)c1)N1CCN(c2ccccc2)CC1 the results were DUSP3 inh -3.
For CC(CCCC(C)(C)O)NC(=O)c1ccc(OC2CCN(C(=O)C3CC3)CC2)cc1 (stereo not drawn) the results were Mtb RmlCD inh -4 and DUSP3 inh 35.
c1ccc(-c2nc3nonc3c3nc4ccccc4n23)cc1 was read as Mtb RmlCD inh 7 and DUSP3 inh 29.
For COC(=O)Cc1c(C)c2cc(Cl)c(OC(=O)c3ccco3)cc2oc1=O the results were Mtb RmlCD inh 21 and DUSP3 inh 4.
For COc1ccc(CN2C(=NC(=O)COc3ccccc3)SC3CS(=O)(=O)CC32)cc1 (stereo not drawn) the results were DUSP3 inh -9.
Cc1[nH]nc(SCC(=O)NC2CCCC2)c1[N+](=O)[O-] was read as Mtb RmlCD inh 9 and DUSP3 inh 1.
Cc1nc2nc(SCC(=O)NCc3ccco3)nn2c(C)c1Cc1c(F)cccc1Cl was read as Mtb RmlCD inh 5 and DUSP3 inh 51*.
For COc1ccc(C2=NC(CO)(CO)CO2)cc1 the results were Mtb RmlCD inh 31 and DUSP3 inh 21.
Screening O=C1C2C3C=CC(CC3)C2C(=O)N1c1ccc(Br)cc1[N+](=O)[O-] (stereo not drawn) returned DUSP3 inh 16.
O=S(=O)(Nc1cccnc1)c1ccc2c(c1)OCCO2 was read as DUSP3 inh -4.
Screening Cc1ccc(/C=N\NC(=O)COc2ccc(C)cc2[N+](=O)[O-])cc1 returned Mtb RmlCD inh 2 and DUSP3 inh 12.
`Cc1ccc(C#N)c(SCCN2CCCCC2)n1` gave DUSP3 inh 52*.
`CCOCCCNC(=S)N(CCO)Cc1cc2cc3c(cc2[nH]c1=O)OCCO3` gave DUSP3 inh 50*.
COC(C(=O)N/N=C(\C)c1ccc(C)cc1)c1ccccc1 (stereo not drawn) was read as DUSP3 inh 52*.
Screening CN(Cc1c(C(=O)N/N=C/c2ccc(O)cc2)nnn1-c1nonc1N)c1ccccc1 returned DUSP3 inh 45.
For CC(C)(C)NS(=O)(=O)c1ccc(CCC(=O)Nc2ccc3c(c2)OCCO3)cc1 the results were Mtb RmlCD inh 8 and DUSP3 inh 51*.
Screening CCOC(=O)c1cc(-c2ccc(C)cc2)nc2nc(SC)[nH]c(=O)c12 returned Mtb RmlCD inh 4 and DUSP3 inh -4.
